Over roughly 33,000 sequences, “e-score” has its median near -0.05; the highest 2% begin near 0.38. The full list was thinned out, with the highest values kept by preference.

For this assay, the target named is T1, SIX1-Q177R homeodomain (human, UniProt Q15475 108-198, Q177R).
T1 sequence: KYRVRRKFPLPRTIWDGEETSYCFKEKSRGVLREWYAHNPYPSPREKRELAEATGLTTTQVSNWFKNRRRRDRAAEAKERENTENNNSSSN
In words: universal protein binding microarray; Universal all-10-mer PBM (8x60K, AMADID 030236), 300 nM GST-tagged protein, Alexa Fluor 488 anti-GST; buffer, salt, pH and temperature not stated (as in Berger); high values mean tight binding. The conditions noted are these: protein: ivt; tags: N-terminal GST; dsDNA, one strand shown. A digest of the protocol: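 Binding was expressed as 8-mer E-scores calculated with the Universal PBM Analysis Suite. The GST-tagged homeodomains, made by in vitro transcription/translation, were applied in duplicate at 300 nM final concentration to universal 'all 10-mer' protein binding microarrays (8×60K format).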
Take TACTCCAA: the binding signal came out at 0.198 ± 0.0212 E-score. For ACACTCCC the value was 0.404 ± 0.00738 E-score; for CCAAACAC, 0.3825 ± 0.00157 E-score; for GGTTTAAC, 0.1932 ± 0.000396 E-score. The same measure for ATGTCGTG: 0.222 ± 0.0295 E-score. Take GTACCTAC: the binding signal was determined as 0.152 ± 0.0312 E-score. Regarding CAAGCGTG, the binding signal was determined as 0.165 ± 0.0253 E-score. For CGAATCCG the value was 0.166 ± 0.0303 E-score; for ACACCTCT, 0.467 ± 0.0079 E-score. With GTGAACAC, the binding signal is 0.4118 ± 0.00099 E-score. The same measure for AACGAACA: 0.208 ± 0.0231 E-score; for ATGCGACA: 0.198 ± 0.03 E-score; for ATTACACG: 0.435 ± 0.0178 E-score. The same measure for ATAGCGTG: 0.159 ± 0.0173 E-score. The same measure for GTGGGGTA: 0.278 ± 0.0225 E-score; for CATTTACA: 0.267 ± 0.0374 E-score; for GGGTGCAC: 0.28 ± 0.022 E-score.

Consider GATTACAC, for which the binding signal was 0.451 ± 0.00984 E-score. The same measure for GTCCGACA: 0.217 ± 0.042 E-score; for ACCCGGTG: 0.3599 ± 0.0016 E-score; for ATGACGCC: 0.172 ± 0.00576 E-score. The same measure for CTGGAAAC: 0.178 ± 0.0277 E-score; for AAGTGTTC: 0.285 ± 0.0294 E-score; for AGAGGTAT: 0.221 ± 0.0344 E-score. The same measure for AGGAGTAT: 0.168 ± 0.0487 E-score; for CACGCGAG: 0.27 ± 0.0228 E-score; for TGTAGACA: 0.2571 ± 0.000438 E-score. As to ACCCCGAT, the binding signal turned out to be 0.229 ± 0.00378 E-score. For CTTACTCC the value was 0.194 ± 0.0358 E-score. For ACTACACT the value was 0.431 ± 0.0136 E-score; for CGGCGTAC, 0.209 ± 0.00229 E-score; for GCTGATAC, 0.243 ± 0.0143 E-score. For ATACCATC, the binding signal is 0.151 ± 0.00506 E-score. The same measure for CACGATGC: 0.182 ± 0.0345 E-score; for GCTGTACA: 0.208 ± 0.0271 E-score. The same measure for CAGCCGAC: 0.196 ± 0.0242 E-score. For AACACCCC the value was 0.4753 ± 0.00361 E-score.

In the case of AAACTGGT, the binding signal turned out to be 0.203 ± 0.0496 E-score.

In the case of AGGACACC, the binding signal was determined as 0.4835 ± 0.000969 E-score. The same measure for ACCCAGTG: 0.21 ± 0.0315 E-score. The same measure for AAAACACT: 0.301 ± 0.0568 E-score.

With AGCCACAC, the binding signal came to 0.208 ± 0.0231 E-score.

For the sequence CTCTACAC, the binding signal was 0.391 ± 0.0122 E-score. The same measure for CACCGCCG: 0.375 ± 0.0128 E-score; for CAGTACAC: 0.433 ± 0.00665 E-score. For CACTTGAA, the binding signal was 0.202 ± 0.00417 E-score. For GACCCGGA the value was 0.184 ± 0.0271 E-score. For ACCCGCCC, the binding signal was determined as 0.243 ± 0.0168 E-score. Take ACACAAGG: the binding signal is 0.155 ± 0.0571 E-score. The same measure for CGAAACAC: 0.339 ± 0.0288 E-score; for AACACTTA: 0.328 ± 0.0332 E-score. For ACCCTGAA the value was 0.21 ± 0.0501 E-score; for ACACTAGC, 0.364 ± 0.0183 E-score. For ACCCCTGA the value was 0.2405 ± 0.00201 E-score; for CGCAACAC, 0.366 ± 0.00704 E-score.

Regarding CTTCTACC, the binding signal came out at 0.203 ± 0.0258 E-score.

With ATAAACCC, the binding signal turned out to be 0.16 ± 0.0287 E-score. Regarding CAACACCG, the binding signal amounted to 0.46689 ± 0.000212 E-score. The same measure for GTGTTCTA: 0.392 ± 0.00814 E-score; for AGGGGTAC: 0.273 ± 0.0106 E-score; for CACGGTGA: 0.221 ± 0.0367 E-score. As to CGGCGTCA, the binding signal was 0.219 ± 0.00435 E-score.

AAACACTA: the binding signal was found to be 0.298 ± 0.0405 E-score. For AGTGTCAT the value was 0.462 ± 0.0172 E-score. For CTCGGGTA the value was 0.168 ± 0.0141 E-score; for CGTACCCC, 0.24 ± 0.0402 E-score; for ACCTACAC, 0.4302 ± 0.00419 E-score. The same measure for ACGGTGTA: 0.4693 ± 0.00139 E-score; for CACGACAG: 0.1738 ± 0.000629 E-score; for ACGTACCC: 0.202 ± 0.00673 E-score.

On to GGATAAAC, for which the binding signal stood at 0.169 ± 0.0541 E-score. Turning to CAACACAC, the binding signal came out at 0.342 ± 0.0337 E-score.

As to ACTACGTG, the binding signal is 0.21 ± 0.0113 E-score. The same measure for CCCACACC: 0.39 ± 0.0401 E-score; for AAGTGTAC: 0.391 ± 0.0232 E-score. Consider ACTAAAAC, for which the binding signal came to 0.168 ± 0.0313 E-score.

As for CGAACACG, the binding signal worked out at 0.3556 ± 0.00281 E-score.

For the sequence GTATGACA, the binding signal was determined as 0.257 ± 0.00319 E-score.

Consider CACTCGGG, for which the binding signal was 0.225 ± 0.016 E-score. Take AACACGAT: the binding signal came out at 0.358 ± 0.00931 E-score.

Turning to TAAGTGTA, the binding signal amounted to 0.373 ± 0.0287 E-score. As for AACACGAG, the binding signal was 0.361 ± 0.00448 E-score. For CTCGACCC the value was 0.182 ± 0.0618 E-score. The same measure for ACACCTCG: 0.453 ± 0.00735 E-score; for CCCCACTC: 0.18 ± 0.00661 E-score; for AAAGACAC: 0.425 ± 0.0124 E-score.

ATGTGTAA: the binding signal was 0.225 ± 0.00674 E-score.

Source of the values: article PMC10668032, “Altered binding affinity of SIX1-Q177R correlates with enhanced WNT5A and WNT pathway effector expression in Wilms tumor”.
